Results filed as inconclusive are left out. The source made the active and inactive calls. Unless noted, calls come from the whole dose curve; as a rule, active = well fitted curve in the direction sought with a large enough effect; inconclusive = small, poorly fitted or top-dose-only effect, or another doubt; inactive = no such curve, though single readings can be large; an effect the other way counts as inactive or inconclusive.
Legend:
[1] = target: Bile acid receptor (Homo sapiens) (UniProt Q96RI1); experiment: qHTS assay for small molecule agonists of farnesoid X receptor signaling (AID 588527; calls by dose curve;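 note: series mostly up to about 77 µM; 0% = vehicle basal and 100% = reference agonist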); settings: HEK293T FXR-UAS-bla, beta-lactamase ratio, 16 h; activation: stronger effect = higher value
Chain of Bile acid receptor (Homo sapiens) (Q96RI1 whole entry, looked up): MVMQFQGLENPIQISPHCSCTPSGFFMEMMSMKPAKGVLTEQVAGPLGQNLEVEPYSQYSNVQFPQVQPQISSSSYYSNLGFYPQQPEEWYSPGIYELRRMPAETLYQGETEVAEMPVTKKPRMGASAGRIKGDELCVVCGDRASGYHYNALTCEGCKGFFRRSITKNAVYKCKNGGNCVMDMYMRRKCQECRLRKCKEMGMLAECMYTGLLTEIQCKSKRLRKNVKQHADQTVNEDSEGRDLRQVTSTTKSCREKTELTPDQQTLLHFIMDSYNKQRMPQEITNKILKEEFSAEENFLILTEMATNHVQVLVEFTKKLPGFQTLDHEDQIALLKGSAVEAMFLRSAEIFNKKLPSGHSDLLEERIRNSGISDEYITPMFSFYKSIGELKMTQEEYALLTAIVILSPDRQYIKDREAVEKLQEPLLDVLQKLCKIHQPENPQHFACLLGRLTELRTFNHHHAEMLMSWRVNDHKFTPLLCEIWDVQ
How it was run: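 FXR-UAS-bla HEK293T cells (10% dialyzed FBS) preincubated 5-7 h at 37 C, then compounds at up to 92 uM for 16 h at 37 C. CCF4 beta-lactamase read-out after 2 h RT. Normalized to chenodeoxycholic acid (100 uM) and DMSO; Hill fit gave EC50 and efficacy.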

[2] = target: Glucocorticoid receptor (Homo sapiens) (UniProt P04150); experiment: qHTS assay for small molecule antagonists of glucocorticoid receptor signaling (AID 588533; active = well fitted inhibition curve with a large enough effect in the signal ratio, with a control signal flat, not every such curve was filed as active; the % refers to the signal ratio;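 note: cells stimulated with 2 nM dexamethasone as agonist; % is set by controls: 0 for no effect and ±100 for the full control effect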)
Chain of Glucocorticoid receptor (Homo sapiens) (P04150 whole entry, looked up): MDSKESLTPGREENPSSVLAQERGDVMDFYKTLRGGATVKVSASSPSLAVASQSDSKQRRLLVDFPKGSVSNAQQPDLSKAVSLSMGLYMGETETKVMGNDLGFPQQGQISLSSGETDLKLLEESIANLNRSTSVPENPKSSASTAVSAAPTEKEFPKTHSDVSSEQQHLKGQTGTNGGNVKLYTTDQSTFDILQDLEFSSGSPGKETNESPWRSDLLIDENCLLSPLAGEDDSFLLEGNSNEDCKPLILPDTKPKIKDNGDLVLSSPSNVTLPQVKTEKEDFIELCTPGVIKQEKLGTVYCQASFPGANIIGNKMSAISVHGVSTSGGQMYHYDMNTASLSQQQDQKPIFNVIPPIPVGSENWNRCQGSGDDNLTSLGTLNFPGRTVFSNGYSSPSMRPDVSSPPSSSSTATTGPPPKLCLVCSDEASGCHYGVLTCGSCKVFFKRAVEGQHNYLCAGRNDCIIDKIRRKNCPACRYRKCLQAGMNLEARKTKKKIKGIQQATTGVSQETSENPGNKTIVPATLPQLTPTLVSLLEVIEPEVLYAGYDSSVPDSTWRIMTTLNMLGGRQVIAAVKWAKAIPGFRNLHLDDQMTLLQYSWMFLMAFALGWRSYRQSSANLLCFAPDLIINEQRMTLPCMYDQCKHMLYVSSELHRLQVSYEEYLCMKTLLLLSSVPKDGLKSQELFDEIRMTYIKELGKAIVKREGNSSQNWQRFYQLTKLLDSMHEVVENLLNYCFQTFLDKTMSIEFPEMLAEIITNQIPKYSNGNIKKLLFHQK
How it was run: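 Antagonist-mode qHTS: compound titrations added to GRE-bla HeLa cells, then dexamethasone 2 nM final; 18 h, 37 C. CCF4 FRET fluorescence normalized to dexamethasone and DMSO; IC50 from Hill fit.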

[3] = target: Thyroid hormone receptor beta (Homo sapiens) (UniProt P10828); experiment: qHTS assay for small molecule agonists of thyroid hormone receptor beta signaling (AID 588545; calls by dose curve)
Chain of Thyroid hormone receptor beta (Homo sapiens) (P10828 whole entry, looked up): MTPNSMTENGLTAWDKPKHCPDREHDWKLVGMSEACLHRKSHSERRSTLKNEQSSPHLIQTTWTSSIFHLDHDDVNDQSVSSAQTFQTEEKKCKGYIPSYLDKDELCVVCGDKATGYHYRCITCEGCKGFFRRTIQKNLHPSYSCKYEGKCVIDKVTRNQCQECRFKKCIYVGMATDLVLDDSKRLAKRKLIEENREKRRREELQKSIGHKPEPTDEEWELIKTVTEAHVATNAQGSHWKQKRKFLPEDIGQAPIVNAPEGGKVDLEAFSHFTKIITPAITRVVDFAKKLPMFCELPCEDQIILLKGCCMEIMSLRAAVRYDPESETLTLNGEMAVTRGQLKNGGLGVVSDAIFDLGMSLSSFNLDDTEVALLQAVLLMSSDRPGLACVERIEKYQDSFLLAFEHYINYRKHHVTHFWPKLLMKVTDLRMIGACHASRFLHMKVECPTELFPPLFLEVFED
How it was run: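 Agonist activity was read as beta-lactamase CCF4 fluorescence (405 ex, 460/530 em), scaled between DMSO (0%) and 10 nM T3 (100%), then Hill-fitted for EC50 and efficacy. HEK 293 TR-UAS-bla cells in 2% charcoal/dextran FBS medium were exposed 18 h at 37 C.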

[4] = qHTS assay for small molecule antagonists of retinoid X receptor alpha signaling (AID 588546; active = well fitted inhibition curve with a large enough effect in the signal ratio, with a control signal flat, not every such curve was filed as active; the % refers to the signal ratio;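 note: cells stimulated with 9-cis-retinoic acid as agonist; % is set by controls: 0 for no effect and ±100 for the full control effect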); settings: HEK293T RXRa-UAS-bla, beta-lactamase ratio, antagonist mode; measured here: W530 green channel, cytotoxicity proxy
How it was run: (§1)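 Beta-lactamase reporter inhibition, read as CCF4 fluorescence ratio (ex 405, em 460/530 nm) after 2 h at RT. HEK293T UAS-bla cells, 2500/well, were stimulated with 9-cis-RA at 500 or 100 nM final alongside test compound for 18 h at 37 C.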

[5] = target: Retinoic acid receptor RXR-alpha (Homo sapiens) (UniProt P19793); experiment: as above; settings: HEK293T RXRa-UAS-bla, beta-lactamase ratio, antagonist mode
Chain of Retinoic acid receptor RXR-alpha (Homo sapiens) (P19793 whole entry, looked up): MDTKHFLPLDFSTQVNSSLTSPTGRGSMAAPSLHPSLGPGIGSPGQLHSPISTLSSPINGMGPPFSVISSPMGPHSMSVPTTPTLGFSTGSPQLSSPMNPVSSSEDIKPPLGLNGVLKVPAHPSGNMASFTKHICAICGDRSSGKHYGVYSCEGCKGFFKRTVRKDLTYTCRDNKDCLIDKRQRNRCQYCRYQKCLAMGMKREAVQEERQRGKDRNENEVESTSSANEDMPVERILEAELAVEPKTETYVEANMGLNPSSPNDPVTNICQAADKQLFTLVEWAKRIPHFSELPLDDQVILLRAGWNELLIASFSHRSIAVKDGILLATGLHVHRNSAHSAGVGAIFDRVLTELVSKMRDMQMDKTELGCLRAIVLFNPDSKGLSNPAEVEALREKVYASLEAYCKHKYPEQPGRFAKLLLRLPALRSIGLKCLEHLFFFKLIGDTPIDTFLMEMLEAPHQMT
How it was run: as §1

[6] = target: Thyroid hormone receptor beta (Homo sapiens) (UniProt P10828); experiment: qHTS assay for small molecule antagonists of thyroid hormone receptor beta signaling (AID 588547; active = well fitted inhibition curve with a large enough effect in the signal ratio, with a control signal flat, not every such curve was filed as active; the % refers to the signal ratio;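 note: cells stimulated with 0.4 nM T3 agonist during compound exposure; series mostly up to about 77 µM; % is set by controls: 0 for no effect and ±100 for the full control effect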); settings: TR-UAS-bla HEK293, beta-lactamase ratio, antagonist mode, 18 h
How it was run: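 Inhibition of T3-driven (0.4nM final) beta-lactamase reporter activity was measured over 0.59 nM to 92 uM compound after 18 h at 37 C. The cells were GripTite HEK293 TR-UAS-bla in charcoal/dextran-stripped serum, with CCF4 ratio read-out and IC50 from Hill fits.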

[7] = qHTS assay for small molecule activators of the p53 signaling pathway (AID 651743; active = well fitted activation curve with a large enough effect in the signal ratio, not every such curve was filed as active; the % refers to the signal ratio; note: series mostly up to about 92 µM; % of control where 0% means no effect); settings: HCT-116 p53RE-bla, beta-lactamase FRET ratio, 16 h; activation: stronger effect = higher value
How it was run: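 Read-out is fluorescence intensity from the LiveBLAzer B/G FRET substrate, added for 2 hours at room temperature after HCT-116 p53RE-bla cells had been incubated with compounds for 16 hours at 37 C.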

[8] = qHTS assay for environmental chemicals that activate the Aryl hydrocarbon Receptor (AhR) signaling pathway (AID 651777); settings: 1A2-DRE human hepatoma cells, luciferase, 24 h; activation: stronger effect = higher value; note: % of control where 0% means no effect; nearly all actives have a fitted effect of over 15% in size
How it was run: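 Concentration–response screening used 1,200 1A2-DRE cells per well, 24 hr compound exposure (37 C, 5% CO2), and One-Glo luminescence as the AhR-driven CYP1A2 reporter signal.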

[9] = qHTS assay for small molecule agonists of the antioxidant response element (ARE) signaling pathway measured by Nrf2-dependant transcriptional activity (AID 720636; active = well fitted curve in the direction sought with a large enough effect in the repeat runs; an effect the other way counts as inactive or inconclusive;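 note: HepG2 cells with an ARE-driven luciferase reporter; % of control where 0% means no effect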)
How it was run: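 Attachment 6 hr at 37 C, then compound versus DMSO vehicle for 16 hr in ARE-luc HepG2 cells (1% dialyzed FBS); luminescence recorded 30 min after ONE-Glo addition at room temperature.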

[10] = qHTS assay for small molecule agonists of the antioxidant response element (ARE) signaling pathway measured by Nrf2-dependant transcriptional activity - cell viability counter screen (AID 720653; active = well fitted curve in the direction sought with a large enough effect in the repeat runs; an effect the other way counts as inactive or inconclusive; note: % is set by controls: 0 for no effect and ±100 for the full control effect); settings: ARE-bla HepG2 viability, CellTiter-Glo ATP luminescence, 16 h; max response: stronger effect = lower value
How it was run: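 Cytotoxicity counter screen: intracellular ATP quantified by CellTiter-Glo luminescence in the same ARE-bla HepG2 plates, after 16 h compound exposure and a 2 h beta-lactamase substrate step.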

[11] = qHTS assay for cell viability of HEK293 cells (AID 743288); settings: ATP luminescence (CellTiter-Glo), 18 h; max response: stronger effect = lower value; note: % is set by controls: 0 for no effect and ±100 for the full control effect; nearly all actives have a fitted effect of over 50% in size
How it was run: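 HEK293 parental, 2,000 cells/well; ≥5 h pre-incubation 37 C; pintool compound addition; 18 h, 37 C; CellTiter-Glo 30 min RT; luminescence read.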

[12] = qHTS assay for cell viability of the p53RE-bla HCT-116 cell line (AID 743292); note: % is set by controls: 0 for no effect and ±100 for the full control effect; nearly all actives have a fitted effect of over 55% in size
How it was run: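 Compound-exposed HCT-116 (p53RE-bla) cells, 4,000 per well, were kept 16 h at 37 C following a 5 h preincubation. Cell number was estimated from total ATP by CellTiter-Glo luminescence read after 30 min at room temperature.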

[13] = target: Nuclear receptor subfamily 1 group I member 2 (Rattus norvegicus) (UniProt Q9R1A7); experiment: qHTS assay for small molecule activators of the rat pregnane X receptor (rPXR) signaling pathway (AID 651751; call rule not given here; note: 0% is about no effect); settings: rPXR reporter cells, luciferase (One-Glo), 24 h
Chain of Nuclear receptor subfamily 1 group I member 2 (Rattus norvegicus) (Q9R1A7 whole entry, looked up): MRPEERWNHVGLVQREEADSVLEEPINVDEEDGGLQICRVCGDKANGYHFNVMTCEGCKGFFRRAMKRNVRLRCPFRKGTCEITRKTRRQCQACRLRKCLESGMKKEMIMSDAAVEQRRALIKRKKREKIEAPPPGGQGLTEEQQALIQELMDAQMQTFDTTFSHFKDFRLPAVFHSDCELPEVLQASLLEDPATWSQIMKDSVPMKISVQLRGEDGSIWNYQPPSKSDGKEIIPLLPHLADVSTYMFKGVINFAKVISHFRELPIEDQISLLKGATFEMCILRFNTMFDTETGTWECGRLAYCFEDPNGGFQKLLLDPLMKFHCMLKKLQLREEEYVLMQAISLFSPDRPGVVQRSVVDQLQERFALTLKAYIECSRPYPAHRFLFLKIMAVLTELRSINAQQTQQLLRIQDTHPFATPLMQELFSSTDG

[14] = target: Peroxisome proliferator-activated receptor delta (Homo sapiens) (UniProt Q03181); experiment: qHTS assay for small molecule agonists of peroxisome proliferator-activated receptor delta signaling (AID 588534; calls by dose curve;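 note: 0% = DMSO basal wells and 100% = positive control agonist at 10 µM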)
Chain of Peroxisome proliferator-activated receptor delta (Homo sapiens) (Q03181 whole entry, looked up): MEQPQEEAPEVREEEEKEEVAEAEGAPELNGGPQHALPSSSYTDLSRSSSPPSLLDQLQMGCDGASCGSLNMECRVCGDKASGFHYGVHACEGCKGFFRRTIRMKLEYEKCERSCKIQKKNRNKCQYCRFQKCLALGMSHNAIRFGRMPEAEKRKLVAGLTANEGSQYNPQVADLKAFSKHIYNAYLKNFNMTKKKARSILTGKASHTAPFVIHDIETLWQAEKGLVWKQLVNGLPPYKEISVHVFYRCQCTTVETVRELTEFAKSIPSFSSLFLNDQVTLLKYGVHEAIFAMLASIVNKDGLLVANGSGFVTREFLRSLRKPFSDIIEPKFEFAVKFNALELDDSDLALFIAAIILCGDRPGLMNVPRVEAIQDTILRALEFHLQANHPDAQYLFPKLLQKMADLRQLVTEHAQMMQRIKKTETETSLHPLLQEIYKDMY
How it was run: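 Fluorescence from CCF4 substrate cleavage by beta-lactamase reporter, read 2 hrs at RT, measured agonist activity. Compounds were tested with 18 hrs exposure at 37 C. Concentration-response data fitted to Hill equation.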

[15] = qHTS assay for small molecule antagonists of peroxisome proliferator-activated receptor delta signaling (AID 588535); settings: HEK293T PPARd-UAS-bla, beta-lactamase FRET ratio, 18 h; 460 nm channel;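 note: cells co-treated with a PPAR-delta agonist as stimulator during compound exposure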
How it was run: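 HEK293T PPAR-delta-UAS-bla cells, 4000/well, 2% charcoal/dextran FBS; 5 h 37 C; cpd titration; 18 h 37 C; CCF4 2 h RT; FI 460/530 nm; Hill fit → IC50, efficacy.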

[16] = target: Vitamin D3 receptor (Homo sapiens) (UniProt P11473); experiment: qHTS assay for small molecule antagonists of vitamin D receptor signaling (AID 588541; calls by dose curve)
Chain of Vitamin D3 receptor (Homo sapiens) (P11473 whole entry, looked up): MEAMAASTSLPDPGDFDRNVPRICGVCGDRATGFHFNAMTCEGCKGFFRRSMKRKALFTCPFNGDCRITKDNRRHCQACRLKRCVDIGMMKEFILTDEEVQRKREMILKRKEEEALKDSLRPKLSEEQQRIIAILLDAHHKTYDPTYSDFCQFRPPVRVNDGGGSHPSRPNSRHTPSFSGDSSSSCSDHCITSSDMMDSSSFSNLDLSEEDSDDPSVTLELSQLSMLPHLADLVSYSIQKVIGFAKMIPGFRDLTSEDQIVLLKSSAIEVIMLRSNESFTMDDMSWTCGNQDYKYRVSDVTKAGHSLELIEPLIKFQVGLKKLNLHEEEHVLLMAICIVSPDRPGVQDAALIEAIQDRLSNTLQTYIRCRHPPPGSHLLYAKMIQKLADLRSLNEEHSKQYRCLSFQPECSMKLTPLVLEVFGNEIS
How it was run: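 Antagonist-mode beta-lactamase reporter assay: HEK293T VDR-UAS-bla cells were exposed to titrated compound alongside 1-alpha,25-dihydroxyvitamin D3 at 3 nM final for 16 h. Values were normalized to the 50 nM agonist control and DMSO basal, with IC50 and efficacy from Hill equation fits.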

[17] = target: Vitamin D3 receptor (Homo sapiens) (UniProt P11473); experiment: qHTS assay for small molecule agonists of vitamin D receptor signaling (AID 588543; calls by dose curve;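 note: 0% = DMSO basal and 100% = reference agonist control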)
How it was run: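 Reporter cells (HEK293T, VDR-UAS-bla) were seeded in medium with 2% charcoal-stripped serum and incubated 5 h, then compounds in concentration series were added for 16 h at 37 °C. Stimulation was scaled between DMSO basal and 50 nM 1α,25-dihydroxyvitamin D3.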

[18] = target: Peroxisome proliferator-activated receptor alpha (Homo sapiens) (UniProt Q07869); experiment: qHTS assay for small molecule agonists of the peroxisome proliferator-activated receptor alpha (PPARalpha) signaling pathway (AID 651778); settings: PathHunter PPARalpha complementation, chemiluminescence, 6 h; max response: stronger effect = higher value; note: potency is the fitted concentration of half-maximal effect; for max response: % of control where 0% means no effect
Chain of Peroxisome proliferator-activated receptor alpha (Homo sapiens) (Q07869 whole entry, looked up): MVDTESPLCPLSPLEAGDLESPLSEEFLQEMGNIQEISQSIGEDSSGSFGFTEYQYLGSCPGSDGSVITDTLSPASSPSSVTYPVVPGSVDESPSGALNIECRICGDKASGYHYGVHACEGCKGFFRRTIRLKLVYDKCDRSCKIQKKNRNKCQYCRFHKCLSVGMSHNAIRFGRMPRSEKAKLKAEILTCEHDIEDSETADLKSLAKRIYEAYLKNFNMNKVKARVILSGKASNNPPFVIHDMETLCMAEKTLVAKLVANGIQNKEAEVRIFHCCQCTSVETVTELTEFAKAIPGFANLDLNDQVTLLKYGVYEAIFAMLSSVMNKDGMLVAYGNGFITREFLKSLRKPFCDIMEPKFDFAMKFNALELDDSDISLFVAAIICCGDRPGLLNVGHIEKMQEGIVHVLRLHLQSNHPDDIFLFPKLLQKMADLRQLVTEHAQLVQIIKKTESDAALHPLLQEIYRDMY
How it was run: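 Chemiluminescence from complemented enzyme reported PPARalpha activation in cells after 6 hr of compound treatment at 37 C. The detection reagent was incubated for 60 min at room temperature, and compounds were scored as agonists.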

[19] = qHTS assay for small molecule agonists of retinoid X receptor alpha signaling (AID 588544; calls by dose curve; note: potency is the fitted concentration of half-maximal effect;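 for activation: 0% = DMSO basal wells and 100% = reference agonist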); settings: HEK293T RXRa-UAS-bla, beta-lactamase reporter, 18 h; 530 nm emission
[20] = target: Retinoic acid receptor RXR-alpha (Homo sapiens) (UniProt P19793); experiment: as above

Clc1ccc(-c2cc(Cl)c(Cl)cc2Cl)cc1Cl
inactive: activation [1] 4.78% | Potency [2] | Potency [3] | max response [5] 4.83% | activity change % (negative = inhibition) [6] -25.9% | activation [7] -5.87% | activation [8] 1.74% | Potency [9] | max response [10] 3.45% | max response [11] -23.9% | Potency [12] | max response [13] -1.84%
-9.16%: max response [4]

COC[C@H](C)N(C(=O)CCl)c1c(C)csc1C
-36.8%: max response [15]
inactive: Potency [2] | outcome [14] | Potency [16] | outcome [17] | Potency [3] | max response [5] -19.4% | activation [7] -5.41% | activation [8] -2.7% | max response [18] -0.842% | max response [10] 0.25% | max response [11] -14.5% | Potency [12] | max response [13] 0.618%
-0.446%: max response [4]

CCCCCCCCCCCCCCC(Br)C(=O)O (configuration not stated)
6.53%: max response [4]
-6.32%: max response [19]
active: Potency [20] 31.6 µM | Potency [18] 14.1 µM
inactive: activation [1] 4.69% | Potency [2] | outcome [17] | max response [5] -14.5% | activation [8] -0.608% | max response [10] 1.85% | max response [11] 3.54% | max response [13] -4.78%

CNC(=O)O/N=C/C(C)(C)S(C)(=O)=O
-10.7%: max response [4]
-16.6%: max response [19]
inactive: Potency [2] | Potency [20] | Potency [3] | max response [5] 0.762% | activation [7] -2.46% | activation [8] -0.939% | max response [18] -0.004% | Potency [9] | max response [10] 1.38% | max response [11] 0.485% | Potency [12] | max response [13] 1.26%

CCC(C)(C)c1ccc(O)c(C(C)(C)CC)c1
-2.29%: max response [15]
-12.2%: max response [4]
active: Potency [18] 35.5 µM
inactive: outcome [14] | outcome [17] | max response [5] 0.417% | activation [7] -0.913% | activation [8] -1.01% | Potency [9] | max response [10] -16.3% | max response [11] -2.63% | max response [13] 3.81%

Clc1ccc(C2(Cn3cncn3)CC(Br)CO2)c(Cl)c1 (configuration not stated)
inactive: Potency [2] | outcome [14] | Potency [20] | Potency [3] | max response [5] -17.6% | activity change % (negative = inhibition) [6] -0.525% | activation [7] 1.75% | activation [8] 0.536% | max response [18] 0.204% | Potency [9] | max response [10] -3.86% | max response [11] -20.3% | Potency [12]
6.2%: max response [19]
-1.33%: max response [4]
30.9%: max response [15]

CCOP(=S)(OCC)SCSP(=S)(OCC)OCC
-10.3%: max response [4]
36.7%: max response [15]
inactive: Potency [2] | outcome [14] | Potency [16] | outcome [17] | Potency [3] | max response [5] -4.31% | activation [7] -5.14% | activation [8] 3.33% | max response [18] -1.9% | Potency [9] | max response [10] -0.915% | max response [11] -18.3% | Potency [12]
